These results are taken from PubChem BioAssay (Tox21).

A short description of assay [1]: A CellTox Green Cytotoxicity Assay to monitor cytotoxicity in HepG2 cells - 0 hour (AID 1224882). Further: nearly all actives have a fitted effect of over 35% in size. Put shortly: (§1)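 Continuous culture of HepG2 cells with a membrane-impermeant DNA dye; rising fluorescence marks dead cells. Compound exposure lasted up to 40 h at 37 C, with reads every 8 h from 0 h.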
Assay [2] can be described thus: A CellTox Green Cytotoxicity Assay to monitor cytotoxicity in HepG2 cells - 32 hour (AID 1224883). Further: nearly all actives have a fitted effect of over 50% in size. Further: potency means the concentration at half of the fitted maximal effect. In short, it runs like this: as §1
The nature of assay [3]: qHTS RealTime-Glo MT Cell Viability Assay in HepG2 cells - 16 hour (AID 1224885). Further: nearly all actives have a fitted effect of over 50% in size. Put shortly:
(§2)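 HepG2 suspension premixed with RealTime-Glo reagents is plated at 600 cells per well and left 5 h at 37 C/5% CO2. Compounds in DMSO then go in, and bioluminescence reflecting viable cell number is recorded over 40 h.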
Background: In qHTS, concentration-response curves come from the screen itself.

Assay [4] can be described thus: qHTS RealTime-Glo MT Cell Viability Assay in HEK293 cells - 24 hour (AID 1224886). Further: nearly all actives have a fitted effect of over 50% in size. Further: potency means the concentration at half of the fitted maximal effect. Put shortly:
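Reads taken at 0, 8, 16, 24, 32 and 40 h from the same wells. HEK293 cells (600/well) carried RealTime-Glo reagents from seeding, with compound added after a 5 h settle at 37 C.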

Assay [5] in a line: qHTS RealTime-Glo MT Cell Viability Assay in HEK293 cells - 8 hour (AID 1224887). Further: nearly all actives have a fitted effect of over 50% in size. Further: potency means the concentration at half of the fitted maximal effect. In short, it runs like this:
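qHTS format; HEK293 cells with NanoLuc/prosubstrate reagent, 37 C/5% CO2 for 5 h pre-dosing; compounds 23 nL in DMSO; luminescence at each time point reflects viable cells.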

Assay [6] in a line: A CellTox Green Cytotoxicity Assay to monitor cytotoxicity in HEK293 cells - 16 hour (AID 1224888). Further: nearly all actives have a fitted effect of over 35% in size. Put shortly:
(§3)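 Each value comes from one timepoint of a single continuous run in which HEK293 cells with CellTox Green were exposed to compound for up to 40 h at 37 C, dye fluorescence rising with cell death.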

Assay [7] is described as follows: qHTS RealTime-Glo MT Cell Viability Assay in HepG2 cells - 0 hour (AID 1224889). Further: nearly all actives have a fitted effect of over 50% in size. Put shortly: as §2
The nature of assay [8]: A CellTox Green Cytotoxicity Assay to monitor cytotoxicity in HepG2 cells - 8 hour (AID 1224890). Further: nearly all actives have a fitted effect of over 45% in size. Put shortly:
as §1

The nature of assay [9]: qHTS assay to identify small molecule antagonists of the estrogen receptor alpha (ER-alpha) signaling pathway using the BG1 cell line in the presence of 0.1 nM 17-beta-estradiol - cell viability counter screen (AID 1259241). Further: nearly all actives have a fitted effect of over 40% in size. Put shortly:
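Measures cytotoxicity alongside the ER-alpha antagonist readout: VM7Luc4E2 cells, charcoal-stripped serum, 0.1 nM 17beta-estradiol final, 22 hr compound incubation at 37C, CellTiter-Fluor fluorescence.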

Assay [10] is described as follows: qHTS assay to identify small molecule antagonists of the androgen receptor (AR) signaling pathway using the MDA cell line in the presence of 0.5 nM R1881 - cell viability counter screen (AID 1259242). Further: nearly all actives have a fitted effect of over 45% in size. Further: potency means the concentration at half of the fitted maximal effect. Put shortly: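 Fluorescence from CellTiter-Fluor, which reports protease activity of live cells, was read 30 min after reagent addition to MDA-kb2 cells that had been incubated 16 hr with compound and 0.5 nM R1881.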

Assay [11] is described as follows: qHTS assay to identify small molecule HDAC inhibitors (AID 1259364). Further: top concentration of the series differs between compounds; nearly all actives have a fitted effect of over 45% in size. In short, it runs like this:
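Endogenous HDAC class I/II activity was measured in wild-type HCT-116 cells by HDAC-Glo luminescence after 2 h compound treatment.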

The nature of assay [12]: qHTS assay to identify small molecule HDAC inhibitors - cell viability counter screen (AID 1259365). Put shortly:
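Following a 2hr exposure of overnight-plated wild-type HCT-116 cells to DMSO-delivered compounds, CellTiter-Glo was added and luminescence recorded after 30min at room temperature.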

The nature of assay [13]: qHTS assay to identify small molecule agonists of the sonic hedgehog signaling (Shh) pathway - cell viability counter screen (AID 1259366). Further: nearly all actives have a fitted effect of over 50% in size. In short, it runs like this: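 After a 4hr attachment at 37C, NIH/3T3 cells bearing an integrated Gli1-driven luciferase reporter were dosed with compounds. Treatment lasted 24hr, with the final hour including CellTiter-Fluor for a fluorescence viability measurement.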

A short description of assay [14]: qHTS assay to identify small molecule agonists of the sonic hedgehog signaling (Shh) pathway (AID 1259368; calls by dose curve;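 further: NIH/3T3-derived 3T3Gli1-Luc cells carrying a stable Gli1-driven firefly luciferase reporter; series mostly up to about 92 µM; nearly all actives have a fitted effect of over 15% in size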). Put shortly:
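Luminescent signal was taken as a measure of Gli1-controlled luciferase expression in stably transfected NIH/3T3-derived cells that had been treated for 24 hr with compounds delivered in DMSO.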

The nature of assay [15]: qHTS assay to identify small molecule antagonists of the sonic hedgehog signaling (Shh) pathway (AID 1259369; calls by dose curve; further: nearly all actives have a fitted effect of over 45% in size). In short, it runs like this: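 Screening used 3T3Gli1-Luc cells at 2,000 per well, compounds delivered in DMSO, and conditioned medium as agonist stimulus; plates incubated 24hr at 37 C and 5% CO2 before a 30min luciferase step.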
The target of assay [16] is Estrogen receptor (Homo sapiens) (UniProt P03372). The assay is described as follows: qHTS assay to identify small molecule antagonists of the estrogen receptor alpha (ER-alpha) signaling pathway using the BG1 cell line in the presence of 0.1 nM 17-beta-estradiol (AID 1259244). Further: nearly all actives have a fitted effect of over 50% in size. Further: potency means the concentration at half of the fitted maximal effect. Put shortly: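 Quantitative high-throughput screen in VM7Luc4E2 cells: compound plus 0.1 nM E2 (final), 22 h, 37C, 5% CO2; ONE-Glo added, 30 min room temperature, luminescence measured.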

Assay [17] can be described thus: qHTS assay to identify small molecule antagonists of the sonic hedgehog signaling (Shh) pathway - cell viability counter screen (AID 1259367). Further: nearly all actives have a fitted effect of over 55% in size. In short, it runs like this:
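Seed 3T3 Gli1-Luc cells at 2,000 per well; incubate 4 hr; add compound in DMSO, then conditioned medium; incubate at 37C with 5% CO2; add CellTiter-Fluor after 23 hr; read fluorescence 1 hr later.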

Assay [18] in a line: A CellTox Green Cytotoxicity Assay to monitor cytotoxicity in HEK293 cells - 8 hour (AID 1224884). Further: nearly all actives have a fitted effect of over 35% in size. Put shortly:
as §3

The nature of assay [19]: qHTS assay to identify small molecule phospholipidosis (PLD) inducers (AID 1259344; active means well fitted curve in the direction sought with a large enough effect; an effect the other way counts as inactive or inconclusive). Put shortly: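 Quantitative HTS in HepG2: compound plus LipidTOX Red dye for 24 h, paraformaldehyde fixation with Hoechst 33342, widefield high-content imaging; amiodarone as positive and DMSO as negative control.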
For assay [20], the target named is Androgen receptor (Homo sapiens) (UniProt P10275). The assay is described as follows: qHTS assay to identify small molecule antagonists of the androgen receptor (AR) signaling pathway using the MDA cell line in the presence of 0.5 nM R1881 (AID 1259243). Further: nearly all actives have a fitted effect of over 50% in size. Put shortly: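 Inhibition of R1881 (0.5 nM final) induced reporter signal was measured in human MDA-kb2 cells; note the MMTV promoter also responds to GR. Exposure lasted 16 hr at 37C.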

Inconclusive results are not listed. Active and inactive are the calls of the source. Unless noted, the call rests on the fitted dose curve; in most records, active means well fitted curve in the direction sought with a large enough effect in the repeat runs; inconclusive means weak or mixed curves; inactive means no such curve, though single readings can be large; an effect the other way counts as inactive or inconclusive.

Estrogen receptor (Homo sapiens), sequence (P03372 whole entry, looked up): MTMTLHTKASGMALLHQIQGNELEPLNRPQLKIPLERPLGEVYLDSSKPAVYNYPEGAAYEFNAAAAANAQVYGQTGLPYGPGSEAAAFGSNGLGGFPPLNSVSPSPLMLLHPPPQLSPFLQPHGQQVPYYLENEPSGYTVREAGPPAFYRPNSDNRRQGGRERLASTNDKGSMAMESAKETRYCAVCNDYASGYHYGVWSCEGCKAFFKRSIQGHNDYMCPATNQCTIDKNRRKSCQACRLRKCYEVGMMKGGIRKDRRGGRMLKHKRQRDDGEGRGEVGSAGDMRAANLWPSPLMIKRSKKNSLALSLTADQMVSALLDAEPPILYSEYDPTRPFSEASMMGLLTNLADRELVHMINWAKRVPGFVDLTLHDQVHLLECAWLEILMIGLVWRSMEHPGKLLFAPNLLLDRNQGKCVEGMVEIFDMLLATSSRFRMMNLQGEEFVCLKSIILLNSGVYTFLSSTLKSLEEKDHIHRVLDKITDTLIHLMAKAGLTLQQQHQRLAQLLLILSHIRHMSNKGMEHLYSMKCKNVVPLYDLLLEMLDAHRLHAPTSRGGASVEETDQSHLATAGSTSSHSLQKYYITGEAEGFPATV
Androgen receptor (Homo sapiens), sequence (P10275 whole entry, looked up): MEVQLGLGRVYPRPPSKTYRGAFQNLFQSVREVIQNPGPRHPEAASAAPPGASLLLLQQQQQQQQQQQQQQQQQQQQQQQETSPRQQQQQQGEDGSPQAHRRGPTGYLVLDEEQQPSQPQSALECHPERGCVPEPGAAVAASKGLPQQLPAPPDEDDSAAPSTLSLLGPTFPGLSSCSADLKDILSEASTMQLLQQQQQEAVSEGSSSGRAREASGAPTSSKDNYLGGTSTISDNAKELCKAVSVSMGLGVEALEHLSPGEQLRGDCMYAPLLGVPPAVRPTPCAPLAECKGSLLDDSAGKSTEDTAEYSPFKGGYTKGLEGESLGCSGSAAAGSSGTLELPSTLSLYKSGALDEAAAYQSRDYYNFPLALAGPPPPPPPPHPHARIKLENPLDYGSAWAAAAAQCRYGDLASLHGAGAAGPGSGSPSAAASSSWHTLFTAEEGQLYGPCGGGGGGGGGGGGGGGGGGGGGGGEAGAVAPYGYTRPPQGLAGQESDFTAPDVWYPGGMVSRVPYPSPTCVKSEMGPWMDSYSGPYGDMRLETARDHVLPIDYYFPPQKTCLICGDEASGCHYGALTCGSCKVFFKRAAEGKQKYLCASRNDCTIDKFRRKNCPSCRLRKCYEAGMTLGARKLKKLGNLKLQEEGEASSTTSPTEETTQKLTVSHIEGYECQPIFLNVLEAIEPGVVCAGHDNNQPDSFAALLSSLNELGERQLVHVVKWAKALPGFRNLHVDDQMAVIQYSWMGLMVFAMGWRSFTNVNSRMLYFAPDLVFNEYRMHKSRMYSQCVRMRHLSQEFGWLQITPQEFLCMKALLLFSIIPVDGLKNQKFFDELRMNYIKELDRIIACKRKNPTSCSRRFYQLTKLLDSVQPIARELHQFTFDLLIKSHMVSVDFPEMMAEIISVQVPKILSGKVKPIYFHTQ

Regarding `O=C(O)/C=C/c1cnc[nH]1`, the Potency result in [1], in [2], in [3], in assay [4], in assay [5] and in [6] was “inactive” in each case. The Potency entry in [7], in assay [8], in assay [9], in [10], in [11] and in assay [13] was “inactive” each time. In assay [15], the Potency entry was “inactive”. For the same compound, the compound was classed as inactive in assay [12] and in [14].
For `Cc1ccc2c(ccc3ccccc32)c1`, the Potency result in assay [1], in assay [2], in assay [3], in [5], in assay [6] and in assay [7] was “inactive” each time. For the same compound, the Potency entry in assay [8], in assay [9], in assay [10], in assay [16], in assay [11] and in assay [13] was “inactive” throughout. The Potency entry in assay [17] and in [15] was “inactive” throughout. In addition, the outcome in assay [12] and in [14] was inactive.
Consider `CCCCCCCCCC=O`, for which the Potency result in [1], in [2], in [3], in assay [4], in [5] and in assay [6] was “inactive” each time. The Potency result in [7], in assay [8], in assay [9], in assay [10], in assay [16] and in assay [11] was “inactive” throughout. For the same compound, the Potency entry in assay [13], in assay [17] and in assay [15] was “inactive” throughout. Besides, the outcome in [12] and in [14] was inactive.
As to `Cc1nc2ccccc2n1Cc1ccc(Cl)cc1`, the Potency result in [1], in assay [2], in assay [18], in [6], in assay [7] and in assay [8] was “inactive” in each case. Also, the Potency result in [19], in [11] and in assay [17] was “inactive” throughout. In addition, the Potency in assay [4] was 1.9 µM (active); in [5] it was 8.49 µM (active); in [10] it was 5.96 µM (active); in assay [16], 2.11 µM (active). Besides, the compound was classed as inactive in assay [12] and in assay [14].
For `Cc1ccc(C)o1`, the Potency entry in [1], in [2], in [18], in assay [4], in assay [5] and in assay [6] was “inactive” in each case. Besides, the Potency entry in assay [7], in assay [8], in assay [9], in assay [10], in assay [11] and in assay [13] was “inactive” each time. Besides, the Potency result in assay [17] and in assay [15] was “inactive” each time. Besides, the outcome in assay [12] and in [14] was inactive.
For the compound `CC(=O)c1c(C)c([N+](=O)[O-])c(C(C)(C)C)c([N+](=O)[O-])c1C`, the Potency entry in [1], in assay [2], in assay [3], in assay [4], in assay [5] and in assay [6] was “inactive” in each case. For the same compound, the Potency entry in assay [7], in assay [8], in assay [9], in assay [10], in [11] and in assay [17] was “inactive” in each case. Further, the Potency result in assay [15] is “inactive”. Further, the result in [12] and in [14] was inactive.
Turning to `CCOC(=O)[C@H](CCc1ccccc1)N[C@H]1CCc2ccccc2N(CC(=O)O)C1=O`, the Potency result in assay [1], in assay [18], in [6], in assay [11], in [13] and in [15] was “inactive” in each case. Further, in assay [2], the Potency was 26.8 µM (active). Moreover, the result in assay [12] and in [14] was inactive.
Consider `COc1ccc(C(C)=O)cc1`, for which the Potency entry in [1], in assay [2], in [3], in assay [4], in [5] and in [6] was “inactive” throughout. Besides, the Potency entry in assay [7], in assay [8], in assay [9], in assay [10], in assay [20] and in assay [16] was “inactive” throughout. Further, the Potency entry in [11], in assay [13] and in [15] was “inactive” in each case. The call in assay [12] and in [14] was inactive.
